The record followed here is publication PMC5700166.

Changes are numbered by the printed parent chain.

What all share (assay): protein-binding microarray (PBM); PBM: ~300 nM protein, 6 mM HEPES pH 7.8, 80 mM KCl, 0.5 mM EDTA, 0.5 mM EGTA, 6% glycerol, 35 ng/ul poly-dIdC, 1% milk, 1 h, room temperature; Ap Aiptasia and Nv Nematostella (sea anemones) / Co Capsaspora / Aq Amphimedon (sponge) / Dm Drosophila / Hu human; RHD is the Rel homology domain; high values mean tight binding
What all share (conditions): dsDNA, one strand shown

One test addresses T1, GST-Ap-NF-kB RHD (Exaiptasia pallida (Aiptasia), UniProt A0A913YAJ5 2-422).
T1 sequence: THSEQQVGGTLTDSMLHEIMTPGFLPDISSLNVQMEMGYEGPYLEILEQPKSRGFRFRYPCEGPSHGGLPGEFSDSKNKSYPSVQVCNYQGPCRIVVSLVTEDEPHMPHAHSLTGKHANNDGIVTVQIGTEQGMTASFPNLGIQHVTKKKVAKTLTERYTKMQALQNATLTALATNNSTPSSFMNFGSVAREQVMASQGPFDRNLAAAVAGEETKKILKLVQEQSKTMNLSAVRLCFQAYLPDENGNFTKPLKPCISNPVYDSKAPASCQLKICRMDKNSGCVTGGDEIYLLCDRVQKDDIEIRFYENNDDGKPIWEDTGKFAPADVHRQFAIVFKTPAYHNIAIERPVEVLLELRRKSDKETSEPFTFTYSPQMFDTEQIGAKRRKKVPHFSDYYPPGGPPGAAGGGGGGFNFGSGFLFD

Another test deals with T2, GST-Co-NF-kB (Capsaspora owczarzaki, UniProt F1ARL5 200-546).
T2 sequence: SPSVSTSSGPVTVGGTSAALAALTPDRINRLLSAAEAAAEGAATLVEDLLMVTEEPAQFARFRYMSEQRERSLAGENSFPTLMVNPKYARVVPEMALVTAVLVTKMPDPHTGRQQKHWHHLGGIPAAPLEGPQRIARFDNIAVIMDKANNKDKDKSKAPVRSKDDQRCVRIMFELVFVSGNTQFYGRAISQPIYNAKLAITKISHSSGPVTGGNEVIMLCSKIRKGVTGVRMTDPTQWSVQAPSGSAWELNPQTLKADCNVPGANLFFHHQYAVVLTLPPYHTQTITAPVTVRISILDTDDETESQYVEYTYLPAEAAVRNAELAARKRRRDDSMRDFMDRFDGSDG

In another test the target is T3, GST-Dm-Relish (Drosophila melanogaster, UniProt Q94527 99-473).
T3 sequence: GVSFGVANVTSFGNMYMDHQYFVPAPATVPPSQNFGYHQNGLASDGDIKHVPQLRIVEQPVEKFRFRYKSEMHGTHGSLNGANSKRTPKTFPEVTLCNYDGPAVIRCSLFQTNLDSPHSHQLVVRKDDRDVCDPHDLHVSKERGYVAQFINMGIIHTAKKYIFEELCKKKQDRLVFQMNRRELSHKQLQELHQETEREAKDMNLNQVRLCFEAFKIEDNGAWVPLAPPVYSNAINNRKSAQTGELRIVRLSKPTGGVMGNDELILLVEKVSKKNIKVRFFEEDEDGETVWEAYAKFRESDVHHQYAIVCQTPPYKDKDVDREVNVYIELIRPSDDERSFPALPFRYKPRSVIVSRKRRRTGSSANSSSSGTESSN

Another test addresses T4, GST-Aq-NF-kB (Amphimedon queenslandica, UniProt A9Y5G7 2-389).
T4 sequence: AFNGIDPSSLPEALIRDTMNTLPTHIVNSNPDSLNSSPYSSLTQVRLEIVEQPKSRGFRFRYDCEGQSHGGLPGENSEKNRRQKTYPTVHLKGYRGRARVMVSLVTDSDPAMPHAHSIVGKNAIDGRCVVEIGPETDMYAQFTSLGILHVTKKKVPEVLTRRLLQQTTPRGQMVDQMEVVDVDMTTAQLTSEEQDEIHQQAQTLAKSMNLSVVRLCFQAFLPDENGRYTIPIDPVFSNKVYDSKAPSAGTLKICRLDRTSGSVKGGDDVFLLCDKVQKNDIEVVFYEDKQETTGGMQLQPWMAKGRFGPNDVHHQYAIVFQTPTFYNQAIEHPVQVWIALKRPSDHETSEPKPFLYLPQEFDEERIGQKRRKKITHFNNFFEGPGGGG

The target in a further test is GST-Hu-p50 (Homo sapiens, UniProt P19838 7-356).
The target in test [1] is T5, GST-Nv-NF-kB (Cys allele) (Nematostella vectensis, UniProt E5G601 2-411).
T5 sequence: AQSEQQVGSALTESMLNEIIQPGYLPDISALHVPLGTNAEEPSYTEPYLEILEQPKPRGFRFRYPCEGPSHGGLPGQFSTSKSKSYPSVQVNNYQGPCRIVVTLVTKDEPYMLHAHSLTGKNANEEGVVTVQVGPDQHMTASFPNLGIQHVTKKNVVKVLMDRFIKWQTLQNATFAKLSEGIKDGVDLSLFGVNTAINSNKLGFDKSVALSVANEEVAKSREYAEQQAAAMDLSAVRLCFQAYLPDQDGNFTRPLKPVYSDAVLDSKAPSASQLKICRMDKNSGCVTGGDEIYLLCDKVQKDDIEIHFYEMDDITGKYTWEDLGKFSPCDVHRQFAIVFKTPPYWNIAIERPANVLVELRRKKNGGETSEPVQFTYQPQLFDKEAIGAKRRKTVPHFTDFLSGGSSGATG

The target of test [2] is T6, GST-Nv-NF-kB (Ser allele) (Nematostella vectensis, UniProt A7UNT2 2-411).
T6 sequence: T5 sequence with Q21R, C66S, S207N, E215Q, V217A, E225K, A268E, D399E

Sequence of GST-Hu-p50 (P19838 7-356): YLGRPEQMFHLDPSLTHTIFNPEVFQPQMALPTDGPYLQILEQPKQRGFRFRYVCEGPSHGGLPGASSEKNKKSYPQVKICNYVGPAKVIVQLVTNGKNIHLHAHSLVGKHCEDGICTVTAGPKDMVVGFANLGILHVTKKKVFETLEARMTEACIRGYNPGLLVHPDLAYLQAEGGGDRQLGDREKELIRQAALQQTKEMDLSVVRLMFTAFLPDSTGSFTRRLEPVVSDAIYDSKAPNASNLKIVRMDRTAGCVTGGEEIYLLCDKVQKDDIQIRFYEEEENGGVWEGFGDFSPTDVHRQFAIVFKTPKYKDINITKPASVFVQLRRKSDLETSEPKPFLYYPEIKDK

With “CCGATTAACATCAGACCCCCCCCTGATGTTAATCGGGTCTTGATTCGCTTGACGCTGCTG”, the binding signal in the test with GST-Ap-NF-kB RHD was 5.15 z-score; with GST-Co-NF-kB, 4.59 z-score; with GST-Dm-Relish, 4.7 z-score; in the test with GST-Aq-NF-kB it was 4.8 z-score; with GST-Hu-p50, 4.03 z-score.

As for “CCGATTAACATCAAAAAAATTCCTGATGTTAATCGGGTCTTGATTCGCTTGACGCTGCTG”, the binding signal amounted to 1.23 z-score in test [1]; 1.22 z-score in test [2]; 3.84 z-score with GST-Dm-Relish; 2.87 z-score with GST-Aq-NF-kB; 1.79 z-score in the test with GST-Hu-p50.

For “CCGATTAACATCAGGATTTGCCCTGATGTTAATCGGGTCTTGATTCGCTTGACGCTGCTG”, the binding signal in test [1] stood at 1.25 z-score; with GST-Aq-NF-kB it was 3.5 z-score; with GST-Hu-p50 it was 1.37 z-score.

As to “CCGATTAACATCACTTCGGGAAATGATGTTAATCGGGTCTTGATTCGCTTGACGCTGCTG”, the binding signal worked out at 2.8 z-score in test [1]; 1.97 z-score in test [2]; 2.89 z-score in the test with GST-Co-NF-kB; 2.16 z-score in the test with GST-Aq-NF-kB; 1.48 z-score in the test with GST-Hu-p50.

As for “CCGATTAACATCAAAATTTTTCCTGATGTTAATCGGGTCTTGATTCGCTTGACGCTGCTG”, the binding signal stood at 1.42 z-score in test [2]; 1.06 z-score in the test with GST-Co-NF-kB; 2.86 z-score in the test with GST-Dm-Relish; 1.46 z-score with GST-Aq-NF-kB; 1.87 z-score in the test with GST-Hu-p50.

Turning to “CCGATTAACATCAGGAAATTCCATGATGTTAATCGGGTCTTGATTCGCTTGACGCTGCTG”, the binding signal was 1.06 z-score in test [1], 1.68 z-score with GST-Dm-Relish, 3.91 z-score with GST-Aq-NF-kB and 1.1 z-score in the test with GST-Hu-p50.

“CCGATTAACATCAAAATTCCGGGTGATGTTAATCGGGTCTTGATTCGCTTGACGCTGCTG” gave a binding signal with GST-Co-NF-kB of 1.33 z-score.

In the case of “CCGATTAACATCAAAAATTCCAGTGATGTTAATCGGGTCTTGATTCGCTTGACGCTGCTG”, the binding signal with GST-Co-NF-kB amounted to 1.37 z-score.

For the sequence “CCGATTAACATCACATACCCCCCTGATGTTAATCGGGTCTTGATTCGCTTGACGCTGCTG”, the binding signal in the test with GST-Ap-NF-kB RHD is 4.69 z-score; in test [1] it was 3.25 z-score; in test [2] it was 3.69 z-score; in the test with GST-Co-NF-kB it was 3.97 z-score; in the test with GST-Dm-Relish it was 3.92 z-score; with GST-Aq-NF-kB it was 3.91 z-score.

On to “CCGATTAACATCAGAAATCCCAATGATGTTAATCGGGTCTTGATTCGCTTGACGCTGCTG”, for which the binding signal with GST-Ap-NF-kB RHD came to 2.44 z-score; in test [1], 2.13 z-score; in test [2], 1.82 z-score; with GST-Co-NF-kB, 1.84 z-score; in the test with GST-Dm-Relish, 5.13 z-score; with GST-Aq-NF-kB, 2.14 z-score.

With “CCGATTAACATCACGATTTTCCCTGATGTTAATCGGGTCTTGATTCGCTTGACGCTGCTG”, the binding signal is 3.77 z-score with GST-Ap-NF-kB RHD; 5.64 z-score in test [1]; 7.32 z-score in test [2]; 4.9 z-score with GST-Co-NF-kB; 1.65 z-score with GST-Dm-Relish; 4.47 z-score with GST-Aq-NF-kB.

With “CCGATTAACATCAGGGAAAAAAATGATGTTAATCGGGTCTTGATTCGCTTGACGCTGCTG”, the binding signal is 3.48 z-score with GST-Ap-NF-kB RHD; 5.81 z-score in test [1]; 7.5 z-score in test [2]; 5.71 z-score with GST-Co-NF-kB; 2.19 z-score with GST-Dm-Relish; 4.63 z-score with GST-Aq-NF-kB.

For “CCGATTAACATCACAATTTTCCCTGATGTTAATCGGGTCTTGATTCGCTTGACGCTGCTG”, the binding signal amounted to 4.54 z-score with GST-Ap-NF-kB RHD; 6.45 z-score in test [1]; 7.95 z-score in test [2]; 5.61 z-score in the test with GST-Co-NF-kB; 2.17 z-score with GST-Dm-Relish; 5.58 z-score with GST-Aq-NF-kB.

“CCGATTAACATCAGGGAATACACTGATGTTAATCGGGTCTTGATTCGCTTGACGCTGCTG”: the binding signal with GST-Ap-NF-kB RHD stood at 2.66 z-score; in test [1] it was 2.43 z-score; in test [2] it was 2.21 z-score; with GST-Co-NF-kB it was 2.5 z-score; with GST-Dm-Relish, 2.61 z-score; in the test with GST-Aq-NF-kB, 3.68 z-score.

For the sequence “CCGATTAACATCAAGAGTTCCCCTGATGTTAATCGGGTCTTGATTCGCTTGACGCTGCTG”, the binding signal in the test with GST-Ap-NF-kB RHD came out at 7.18 z-score; in test [1] it was 7.2 z-score; in test [2] it was 7.72 z-score; with GST-Co-NF-kB, 6.55 z-score; with GST-Dm-Relish, 7.58 z-score; with GST-Aq-NF-kB it was 5.77 z-score.
